Source: PubChem BioAssay (NCI)
Compounds without any hit were thinned out: in the full panel of roughly 79,000, 15% have a hit. Activity calls are given as the source filed them. Cut-off read from the data, not from the text of the source: active = growth inhibition above about 70%; inactive = the rest.

Assays:
[1] = NCI Yeast Anticancer Drug Screen. Data for the rad52 strain (AID 147);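 note: 0% = growth of vehicle-treated control cultures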; settings: S. cerevisiae rad52 mutant growth inhibition, stronger effect = higher value
Summary of the method: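 Genetically altered yeast (DNA damage repair defect) treated with compound; inhibition calculated relative to vehicle.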

[2] = NCI Yeast Anticancer Drug Screen. Data for the wt1 strain (AID 149);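 note: 0% = growth of vehicle-treated wt1 cultures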; settings: S. cerevisiae wt1 strain (SPY 50644) growth inhibition, stronger effect = higher value
Summary of the method: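 Measured: growth of wt1 yeast under compound versus vehicle treatment, reported as inhibition.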

[3] = NCI Yeast Anticancer Drug Screen. Data for the rad50EPP+ strain (AID 151);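 note: 0% = growth of vehicle-treated control cultures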; settings: S. cerevisiae rad50 mutant strain, stronger effect = higher value
Summary of the method: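 Strain rad50EPP+; compound exposure; % growth inhibition vs vehicle.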

[4] = NCI Yeast Anticancer Drug Screen. Data for the mgt1 strain (AID 153); settings: S. cerevisiae mgt1 mutant growth inhibition, stronger effect = higher value
Summary of the method: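 Read-out: yeast growth inhibition vs vehicle control. Strain mgt1, drawn from a panel altered in DNA damage repair or cell cycle control.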

[5] = NCI Yeast Anticancer Drug Screen. Data for the rad50 strain (AID 155);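 note: 0% = growth of vehicle-only cultures of the same strain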; settings: S. cerevisiae rad50 strain growth inhibition, stronger effect = higher value
Summary of the method: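 Growth of the mutant yeast was measured after compound exposure and referenced to vehicle-treated cultures.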

[6] = NCI Yeast Anticancer Drug Screen. Data for the mec2-1 strain (AID 157); settings: S. cerevisiae mec2-1 strain, stronger effect = higher value
Summary of the method: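 Cells of the genetically defined mec2-1 yeast strain are incubated with test compound. Inhibition of growth is calculated against vehicle-treated controls.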

[7] = NCI Yeast Anticancer Drug Screen. Data for the rad14 strain (AID 159);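 note: 0% = growth of vehicle-treated control cultures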; settings: S. cerevisiae rad14 strain growth inhibition, stronger effect = higher value
Summary of the method: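 Here, inhibition of yeast growth was measured after compound exposure, using a strain with a genetic defect in DNA damage repair and vehicle-treated cultures as the reference.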

[8] = NCI Yeast Anticancer Drug Screen. Data for the sgs1 mgt1 strain (AID 161);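 note: 0% = growth of cultures given vehicle only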; settings: S. cerevisiae sgs1 mgt1 strain, stronger effect = higher value
Summary of the method: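 Read-out: growth inhibition vs vehicle controls. Cells: mutant yeast strain deficient in DNA damage repair.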

[9] = NCI Yeast Anticancer Drug Screen. Data for the CLN2oe strain (AID 163);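 note: 0% = growth of vehicle-only control cultures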; settings: S. cerevisiae CLN2oe strain, stronger effect = higher value
Summary of the method: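 Strain altered in cell-cycle control, incubated with compound; growth compared to solvent-treated controls.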

[10] = NCI Yeast Anticancer Drug Screen. Data for the cln2 rad14 strain (AID 165);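 note: 0% = growth equal to vehicle treated cultures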; settings: S. cerevisiae cln2 rad14 strain, stronger effect = higher value
Summary of the method: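 The screen exposed genetically defined yeast (cln2 rad14) to test compounds and scored growth inhibition relative to vehicle-treated controls.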

[11] = NCI Yeast Anticancer Drug Screen. Data for the bub3 strain (AID 167); settings: S. cerevisiae bub3 mutant strain, stronger effect = higher value
Summary of the method: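 Whole-cell yeast assay. The mutant strain was incubated with compounds, and growth inhibition was determined by comparison with vehicle-treated cells.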

[12] = NCI Yeast Anticancer Drug Screen. Data for the wt2 strain (AID 169);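 note: 0% = growth of vehicle-treated yeast cultures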; settings: S. cerevisiae wt2 strain growth inhibition, stronger effect = higher value
Summary of the method: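 Steps: yeast strain treated with compound; growth recorded; inhibition calculated relative to cultures given vehicle alone.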

[13] = NCI Yeast Anticancer Drug Screen. Data for the sgs1 strain (AID 173);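 note: 0% = growth of vehicle-only control cultures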; settings: S. cerevisiae sgs1 mutant, stronger effect = higher value
Summary of the method: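 Inhibition of yeast growth served as the measure. The mutant strain was treated with each compound, and growth was normalised to cultures receiving vehicle alone.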

[14] = NCI Yeast Anticancer Drug Screen. Data for the mlh1 rad18 strain (AID 175); settings: S. cerevisiae mlh1 rad18 strain growth inhibition, stronger effect = higher value
Summary of the method: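 Compound-treated yeast growth, normalised to vehicle controls. Strain bears defined DNA repair mutations.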

[15] = NCI Yeast Anticancer Drug Screen. Data for the rad18 strain (AID 177); settings: S. cerevisiae rad18 mutant growth inhibition, stronger effect = higher value
Summary of the method: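 Inhibition values reflect reduced yeast growth compared with vehicle-treated controls, using a strain engineered with a DNA damage repair defect.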

[16] = NCI Yeast Anticancer Drug Screen. Data for the mlh1 strain (AID 171);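 note: 0% = growth of vehicle-treated control cultures of the same strain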; settings: S. cerevisiae mlh1 strain growth inhibition, stronger effect = higher value
Summary of the method: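 Yeast screen: mutant strain plus compound, growth scored against vehicle control wells.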

[17] = at 5.0 µM (retest, dose inferred, filed as 0.5)
[18] = at 50.0 µM (retest, dose inferred, filed as 5.0)

Measured: growth inhibition

COc1cc([N+](=O)[O-])c2ncccc2c1Br
active: [10]; at 50.0 µM 81.8% | [14]; [18] 77% | [15]; at 1.2 µM 91% | [15]; at 3.7 µM 93% | [15]; at 11.0 µM 93% | [15]; at 33.0 µM 93% | [15]; at 100.0 µM 91%
inactive: [1]; at 1.2 µM 41% | [1]; at 3.7 µM 41% | [1]; at 11.0 µM 47% | [1]; at 33.0 µM 44% | [1]; at 100.0 µM 42% | [2]; at 1.2 µM -1% | [2]; at 3.7 µM -7% | [2]; at 11.0 µM 5% | [2]; at 33.0 µM -2% | [2]; at 100.0 µM -3% | [3]; at 1.2 µM 11% | [3]; at 3.7 µM 16% | [3]; at 11.0 µM 29% | [3]; at 33.0 µM 36% | [3]; at 100.0 µM 24% | [4]; at 1.2 µM -2% | [4]; at 3.7 µM -6% | [4]; at 11.0 µM -1% | [4]; at 33.0 µM -4% | [4]; at 100.0 µM -4% | [5]; at 1.2 µM 15% | [5]; at 3.7 µM 12% | [5]; [17] 14% | [5]; at 11.0 µM 25% | [5]; at 33.0 µM 33% | [5]; [18] 32% | [5]; at 50.0 µM 32.9% | [5]; at 100.0 µM 20% | [6]; at 1.2 µM 2% | [6]; at 3.7 µM 2% | [6]; [17] 2% | [6]; at 11.0 µM 5% | [6]; at 33.0 µM -1% | [6]; [18] 16% | [6]; at 50.0 µM 9.05% | [6]; at 100.0 µM 2% | [7]; at 1.2 µM 35% | [7]; at 3.7 µM 51% | [7]; at 11.0 µM 67% | [7]; at 33.0 µM 49% | [7]; at 100.0 µM 55% | [8]; [17] 26% | [8]; [18] 41% | [8]; at 50.0 µM 25.1% | [9]; at 1.2 µM -11% | [9]; at 3.7 µM -7% | [9]; at 11.0 µM -11% | [9]; at 33.0 µM -11% | [9]; at 100.0 µM -11% | [10]; [17] 22% | [10]; [18] 57% | [11]; at 1.2 µM -15% | [11]; at 3.7 µM -14% | [11]; [17] -4% | [11]; at 11.0 µM -16% | [11]; at 33.0 µM -18% | [11]; [18] -3% | [11]; at 50.0 µM -3.7% | [11]; at 100.0 µM -18% | [12]; at 1.2 µM -12% | [12]; at 3.7 µM 0% | [12]; at 11.0 µM 5% | [12]; at 33.0 µM 4% | [12]; at 100.0 µM 9% | [13]; at 1.2 µM 41% | [13]; at 3.7 µM 32% | [13]; at 11.0 µM 42% | [13]; at 33.0 µM 42% | [13]; at 100.0 µM 38% | [14]; [17] 53% | [14]; at 50.0 µM 29.3%

O=C(/C(=C/c1ccc(O)cc1)c1ccccc1)c1ccccc1
inactive: [1]; at 1.2 µM -52% | [1]; at 3.7 µM -55% | [1]; at 11.0 µM -14% | [2]; at 1.2 µM -22% | [2]; at 3.7 µM -13% | [2]; at 11.0 µM 35% | [3]; at 1.2 µM -5% | [3]; at 3.7 µM -2% | [3]; at 11.0 µM 1% | [3]; at 33.0 µM 15% | [3]; at 100.0 µM 9% | [4]; at 1.2 µM -4% | [4]; at 3.7 µM -2% | [4]; at 11.0 µM 51% | [5]; at 1.2 µM -8% | [5]; at 3.7 µM -2% | [5]; [17] 27% | [5]; at 11.0 µM 53% | [6]; at 1.2 µM -27% | [6]; at 3.7 µM -20% | [6]; [17] -8% | [6]; at 11.0 µM 55% | [6]; at 50.0 µM 34.5% | [7]; at 1.2 µM -2% | [7]; at 3.7 µM 0% | [7]; at 11.0 µM 13% | [8]; [17] 39% | [9]; at 1.2 µM 8% | [9]; at 3.7 µM 10% | [9]; at 11.0 µM 61% | [10]; [17] 20% | [12]; at 1.2 µM -38% | [12]; at 3.7 µM -31% | [12]; at 11.0 µM 33% | [16]; at 1.2 µM 6% | [16]; at 3.7 µM 24% | [16]; at 11.0 µM 68% | [13]; at 1.2 µM -18% | [13]; at 3.7 µM -13% | [13]; at 11.0 µM 16% | [14]; [17] 0% | [15]; at 1.2 µM -29% | [15]; at 3.7 µM -33% | [15]; at 11.0 µM 17%
active: [1]; at 33.0 µM 99% | [1]; at 100.0 µM 93% | [2]; at 33.0 µM 98% | [2]; at 100.0 µM 92% | [4]; at 33.0 µM 99% | [4]; at 100.0 µM 89% | [5]; at 33.0 µM 98% | [5]; [18] 98% | [5]; at 50.0 µM 87.5% | [5]; at 100.0 µM 93% | [6]; at 33.0 µM 98% | [6]; [18] 97% | [6]; at 100.0 µM 85% | [7]; at 33.0 µM 99% | [7]; at 100.0 µM 94% | [8]; [18] 97% | [8]; at 50.0 µM 93% | [9]; at 33.0 µM 99% | [9]; at 100.0 µM 93% | [10]; [18] 97% | [10]; at 50.0 µM 92.5% | [12]; at 33.0 µM 98% | [12]; at 100.0 µM 93% | [16]; at 33.0 µM 98% | [16]; at 100.0 µM 88% | [13]; at 33.0 µM 98% | [13]; at 100.0 µM 93% | [14]; [18] 98% | [14]; at 50.0 µM 84% | [15]; at 33.0 µM 98% | [15]; at 100.0 µM 86%
